Screens: PubChem BioAssay, National Center for Advancing Translational Sciences (NCATS)
RORg inh: inhibitors of mouse ROR gamma transcriptional activity; Drosophila S2 Gal4-RORgamma UAS-luciferase reporter, 20 h; Potency, µM (titrated, usually from 53.6 µM), for the others: at the highest dose activity change, negative = inhibition, actives largely listed as inhibitors; 5.4% of 310,000 active; AID 2551; note: nearly all actives have a fitted effect of over 60% in size
Target sequence (P51450 whole entry, looked up, the tested form may be a part): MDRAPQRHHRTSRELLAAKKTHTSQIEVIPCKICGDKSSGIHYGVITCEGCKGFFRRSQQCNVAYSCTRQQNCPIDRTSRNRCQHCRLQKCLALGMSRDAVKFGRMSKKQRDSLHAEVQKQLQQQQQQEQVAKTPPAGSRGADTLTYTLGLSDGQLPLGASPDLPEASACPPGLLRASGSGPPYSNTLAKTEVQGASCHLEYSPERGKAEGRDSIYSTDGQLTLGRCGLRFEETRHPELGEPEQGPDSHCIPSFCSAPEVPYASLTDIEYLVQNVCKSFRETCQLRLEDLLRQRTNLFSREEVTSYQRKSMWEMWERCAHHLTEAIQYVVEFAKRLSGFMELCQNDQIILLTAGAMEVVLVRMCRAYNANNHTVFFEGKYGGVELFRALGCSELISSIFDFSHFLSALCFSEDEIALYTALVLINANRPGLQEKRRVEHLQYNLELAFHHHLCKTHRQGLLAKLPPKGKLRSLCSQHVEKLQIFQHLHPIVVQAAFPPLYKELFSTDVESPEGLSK
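Drosophila S2 cells stably expressing Gal4-DBD/mouse RORγ fusion under metallothionein promoter plus UAS-luciferase; compound 1 h, then 700 uM CuSO4 induction for 20 h at ambient temperature; inhibition read as reduced luminescence.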
VP16 counter: inhibits Gal4-VP16 luciferase reporter, ROR gamma counter-screen | Drosophila S2 Gal4-VP16 UAS-luciferase, luminescence, 20 h | 3.5% of 310,000 active | Potency, µM (top dose mostly 53.6 µM), for inactives: at the top dose activity, negative = inhibition, most hits filed as inhibitors;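 note: Gal4-VP16 expression switched on by copper sulfate through the metallothionein promoter; nearly all actives have a fitted effect of over 50% in size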
ELG1 repair inh: blocks ELG1-dependent DNA repair in HEK293T cells; Potency, µM (titrated, usually from 46.1 µM), for the others: top-dose activity change, negative = inhibition, most hits filed as inhibitors; 2.3% of 330,000 active; HEK293T ELG1-luciferase reporter, luminescence, 16 h; DNA damage induced by 5-fluorouridine; AID 504467; note: nearly all actives have a fitted effect of over 55% in size
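Quantitative HTS, concentration-response format. 2,000 cells/well co-treated with 5-fluorouridine and compound, 16 hr in 5% CO2 at 37 °C; ONE-Glo luminescence read after 30 min.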
DT40 TDP1 no CPT: qHTS for Inhibitors of human tyrosyl-DNA phosphodiesterase 1 (TDP1): qHTS in cells in absence of CPT | DT40 Tdp1-/- hTDP1 cells, no CPT, ATP luminescence, 48 h | Potency, µM (doses to about 46.2 µM), inactives show at the highest dose activity change, negative = growth inhibition, usual class: inhibitors | 15% of 420,000 active; note: nearly all actives have a fitted effect of over 55% in size
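Cells were dispensed at 400 per well, compounds added by pin tool, plates incubated ≥48 hr at 37 °C, then CellTiter-Glo added for 30 min at room temperature before luminescence reading. Line: DT40 Tdp1-/- complemented with hTDP1; camptothecin omitted.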
DT40 TDP1 CPT: DT40-hTDP1 cell growth loss with CPT. chicken DT40 Tdp1-/-;hTDP1 cells + 20 nM CPT, ATP luminescence, 48 h. Potency, µM (doses to about 46.2 µM), inactives show top-dose activity change, negative = growth inhibition, most hits filed as inhibitors. 12% of 420,000 active. AID 686979; note: nearly all actives have a fitted effect of over 55% in size
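Chicken DT40 Tdp1-/- cells complemented with human TDP1, 400 cells/well, exposed to compounds plus 20 nM camptothecin for at least 48 h at 37 C; viability read as ATP content by CellTiter-Glo luminescence.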
12-LOX inh: inhibitors of human 12S-lipoxygenase ALOX12 | purified 12hLO, xylenol orange hydroperoxide absorbance | Potency, µM (top dose mostly 108 µM), for inactives: at the highest dose activity change, negative = inhibition, hits mostly inhibitors | 1.1% of 580,000 active | AID 1671190
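Hydroperoxide product was detected by ferrous iron/xylenol orange as the 573 to 405 nm absorbance ratio. Arachidonic acid at 40 uM (final) was turned over for 30 min at room temperature by 150 nM human 12hLO, pH 7.0 Hepes buffer, after 15 min compound preincubation.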
* marks the source's active call; other numbers are inactive results; ? = inconclusive; . = no result shown; [ ] = another dose, or the depositor's remark. Rows were chosen to be rich in hits. Some 15% of all compounds tested hit in one or more screens of this group. Calls come from the whole dose curve; as a rule, active = well fitted curve in the direction sought with a large enough effect; inconclusive = small, poorly fitted or top-dose-only effect, or another doubt; inactive = no such curve, though single readings can be large; an effect the other way counts as inactive or inconclusive. % is set by controls: 0 for no effect and ±100 for the full control effect; potency is the fitted concentration of half-maximal effect.

SMILES	RORg inh	VP16 counter	ELG1 repair inh	DT40 TDP1 no CPT	DT40 TDP1 CPT	12-LOX inh
CC(=O)Nc1ccc(CC(=O)NCCC(c2ccccc2)c2ccccc2)cc1	-6%	3%	-8%	18µM*	16µM*	40%
COC(=O)c1ccccc1NC(=O)CSc1nc2sc3c(c2c(=O)[nH]1)CCCC3	.	.	.	9.2µM*	12µM*	?
Cc1cccc(-c2nc(CS(=O)CC(=O)NC3CCCCC3)c(C)o2)c1 (stereo not given)	-2%	-5%	-2%	-20%	-21%	-9%
COc1ccc(CN2C[C@@H](C(N)=O)[C@H](c3nc(C)no3)C2)c(Cl)c1OC	.	.	.	.	.	70%
Cc1ccc(Cn2ccsc2=NC(=O)COC(=O)C(C)C)cc1	14%	1%	1%	8.2µM*	15µM*	-9%
CCCCNc1nc(=S)[nH]c2cc(OC)c(OC)cc12	7.9µM*	7.9µM*	-11%	-22%	-7%	18%
COc1cccc(/C=C2\Oc3cc(OS(C)(=O)=O)ccc3C2=O)c1OC	.	.	.	.	.	-3%
CSc1ccc2nnc(-c3ccc(C)cc3)n2n1	.	.	.	11µM*	?	.
CCCCCn1cc2c(c1-c1ccc(Cl)cc1)c(=O)n(C)c(=O)n2C	.	.	.	16µM*	16µM*	-6%
COC(=O)c1ccc(COc2ccccc2/C=C(\C#N)C(=O)Nc2c(C)cc(C)cc2C)cc1	?	?	?	10µM*	8.2µM*	-6%
CC1(C)CC(=O)C(/C=N/n2c(C(F)(F)F)nc3ccccc3c2=O)=C(O)C1	-25%	-22%	-13%	?	16µM*	3%[57.4 µM]
Cc1c(C(=O)OC2CCC(C)CC2)[nH]c2c1C(=O)CC(c1ccc(N(C)C)cc1)C2 (stereo not given)	.	.	.	-16%	-19%	-4%
O=C(CN1CC2CC(C1)[C@H]1CCCC(=O)N1C2)NCc1ccc(Cl)cc1 (stereo not given in full)	.	.	.	.	.	41%
CN(C)C(=S)NCc1ccccc1	-20%	1%	-1%	10µM*	23µM*	-13%
CC1(C)Cc2c(oc3ncn4ncnc4c23)CO1	3%	-1%	-3%	-2%	3%	?
CC(C)(C)OC(=O)N(CCc1ccccc1)Cc1cccc(OCc2cccc(NC(=O)c3ccccc3)c2)c1	.	.	.	18µM*	23µM*	-4%
Cc1ccccc1CNc1ncnc2c1ncn2[C@@H]1O[C@H](CO)[C@@H](O)[C@H]1O	.	.	.	12µM*	?	.
Cc1ccc(C(=O)N(Cc2ccco2)C2CC2)cc1F	.	.	.	.	.	5%
Cc1cc(N/N=C/c2ccc(O)cc2O)nc(N2CCOCC2)n1	28%	0%	?	-28%	-3%	19%
O=C(Nc1cn[nH]c1)C1CCN(c2ccc(C(F)(F)F)cn2)CC1	.	.	.	.	.	-3%
Cc1ccc(CCNC(=O)c2cc3sccc3n2Cc2ccc(C)cc2)cc1	.	.	.	?	-25%	-22%
O=[n+]1cc(-c2ccccc2)n([O-])c2ccccc21	.	.	.	.	.	-19%
Cc1cccc(NC(=O)CSc2nc(N3CCOCC3)c3c(c2C#N)CCCC3)c1	.	.	.	.	.	4%
CCOC(=O)c1sc(NC(=O)c2ccco2)c(C#N)c1C	?	16%	14%	-25%	-9%	-19%
CC(=O)N1CCN(c2ccc(S(=O)(=O)N3CCCCC3)cc2[N+](=O)[O-])CC1	.	.	?	?	-23%	-24%
SMILES	RORg inh	VP16 counter	ELG1 repair inh	DT40 TDP1 no CPT	DT40 TDP1 CPT	12-LOX inh
CC1CCc2c(sc3nnn(Cc4ccccc4)c(=O)c23)C1 (stereo not given)	.	.	.	?	?	-10%
Cn1cc(Cl)cc1C(=O)N1CC[C@@]2(O)CCN(C(=O)C3CCC3)C[C@H]2C1	.	.	.	.	.	-20%
Cc1ccc(NC(=O)CSc2cnc3cc(S(=O)(=O)N4CCCCC4)ccc3n2)cc1	.	.	.	.	.	-8%
O=C(NCC1Cn2cccc2CN1Cc1ccccc1)c1ccoc1 (stereo not given)	.	.	.	.	.	146%
O=C(CSc1nc2ccsc2c(=O)n1Cc1ccc(C(=O)O)cc1)NCc1ccco1	-28%	10%	6%	4%	-2%	-2%
O=C(CN1C(=O)CSc2ccc(S(=O)(=O)N3CCCC3)cc21)Nc1cccc(Cl)c1	.	.	.	23µM*	?	-9%
Cc1ccc(-n2nnnc2SCC(=O)Nc2ccccc2N2CCCCC2)cc1C	-49%	-7%	9.2µM*	18µM*	?	1%
O=c1oc(CCCO)cc2ccc(C#CC3(O)CCCCC3)cc12	.	.	?	18µM*	?	18%
Cc1ccc(CN2CC[C@@H]3[C@H]2C(=O)NC[C@H](CCC(=O)NCc2cccs2)N3C)cc1	.	.	.	.	.	22%
COc1cc(C)ccc1OCc1cc(C(=O)NCc2n[nH]c3c2CCC3)no1	.	.	.	.	.	84%
COc1ccc(NC(=O)Cn2c(SCc3ccc(F)cc3)nc3cccnc32)c(OC)c1	.	.	.	21µM*	?	-19%
Cc1ccc(CSCc2nc3ccccc3[nH]2)cc1	13%	-8%	?	21µM*	29µM*	4%
C/C(CC(=O)Nc1ccc(N(C)C)cc1)=N\NC(=O)C(=O)NCc1ccccc1	25%	-7%	12%	-24%	-24%	5%
O=C(NC(=S)Nc1c(F)cc(F)cc1Br)c1ccc2c(c1)OCCO2	7.9µM*	?	?	-15%	-18%	?
CCOc1ccc(CNC(=O)CSc2cc(=O)n(CC)c3ccccc23)cc1	.	.	.	?	-3%	-21%
C[C@H](CO)N1C[C@H](C)[C@@H](CN(C)C(=O)Nc2ccc(C(F)(F)F)cc2)Oc2ccc(NS(=O)(=O)c3ccccc3)cc2C1=O	.	.	-1%	?	3.7µM*	0%
COc1cc2c(cc1OC)CN(C(C)C(=O)N1CCc3ccccc31)CC2 (stereo not given)	2%	5%	?	18µM*	?	10%
COC1CN(c2cccc(F)c2)C12CCN(C(=O)CC1CCCCC1)CC2 (stereo not given)	.	.	.	.	.	-4%
CCn1cnc2cc(NCc3ccc(N(C)C)cc3)ccc21	-17%	-4%[10 µM]	?	18µM*	15µM*	-14%
